# Assay results as given in the supplement of paper PMC4206467.
# Tested on: Perkinsus marinus PRA240
# Experiment: ATP content (proliferation) relative to DMSO control; higher = more parasite growth (less inhibition)
# Details: 20 µM; 4 days
# Description: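 Perkinsus marinus PRA240 trophozoites (2-5x10^6 cells/ml, 100 µl, 96-well) were exposed once to MMV Malaria Box compounds at 20 µM (0.1% DMSO) in triplicate. ATP content (ATPlite bioluminescence) was read at day 4 post-exposure and normalised to DMSO + cells control wells (100% activity). Compounds were identified by joining plate and well to the Malaria Box list.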
row,SMILES,ATP content
1,O=C(Nc1cccc(-c2nc3ccccc3[nH]2)c1)c1cccc(NC(=O)c2ccco2)c1,126%
2,O=C1c2ccc3c4c(ccc(c24)C(=O)N1CCCCO)C(=O)N(CCCCO)C3=O,50.5%
3,CN1CCN(c2nc(Nc3ccc(O)cc3)nc3ccccc23)CC1,114%
4,OC(CNCC1CCCO1)Cn1c2ccc(Cl)cc2c2cc(Cl)ccc21 (stereo not drawn),142%
5,Cc1sc(NC(=O)c2ccco2)c(C(c2cccnc2)N2CCC(Cc3ccccc3)CC2)c1C (stereo not drawn),48.5%
6,OC(Cn1nnc2ccccc21)Cn1c2ccc(Br)cc2c2cc(Br)ccc21 (stereo not drawn),135%
7,CN1C=C(c2ccc3ccccc3n2)C(c2c[nH]c3ccccc23)c2ccccc21 (stereo not drawn),108%
8,Cc1cc(N2CCCC2)nc(Nc2ccc(NC(=O)CCc3ccccc3)cc2)n1,119%
9,COc1ccc(Nc2nc(NN=Cc3ccc(O)cc3)nc(Nc3ccc([N+](=O)[O-])cc3)n2)cc1,39.1%
10,O=C(Nc1ccc(N2CCN(Cc3ccccc3)CC2)cc1)c1cccs1,86.8%
11,O=C(Nc1ccc(-c2nc3cc4ccccc4cc3[nH]2)cc1)c1cccc(Br)c1,124%
12,O=C(NNc1cc(N2CCCC2)nc(N2CCCC2)n1)c1ccccc1,101%
13,COc1ccc(C2NCCc3c2[nH]c2ccccc32)cc1CN1CCN(c2ccc(F)cc2)CC1 (stereo not drawn),171%
14,O=C(CCc1ccccc1)c1ccccc1OCC(O)CN1CCCCC1 (stereo not drawn),62.3%
15,COc1cccc(C2(C)Nc3ccccc3-c3nc4ccccc4n32)c1 (stereo not drawn),144%
16,Cc1ccc(Cl)cc1N1CCN(CCCNC(=O)C2CCN(c3nc4ccccc4[nH]3)CC2)CC1,87.1%
17,Cc1nc2ccccc2c(O)c1CC=C(Cl)Cl,50.4%
18,Oc1c2c(nc3ccccc13)CCCC2,42.5%
19,CN(C)CCCNCc1ccc(-c2ccc(F)c(Cl)c2)o1,123%

row,SMILES,ATP content
1,CCOC(=O)C1(Cc2ccccc2)CCN(Cc2cccc(OC)c2O)CC1,143%
2,Cc1ccc(S(=O)(=O)c2c(COC(=O)c3cccc(C)c3)c(-c3ccccc3)nn2C)cc1,162%
3,COc1ccc(CCN2C(=O)c3[nH]nc(-c4cc(Cl)c(C)cc4O)c3C2c2ccccc2F)cc1 (stereo not drawn),91.4%
4,CC(C)(C)c1ccc(C(=O)Nc2nc3ccccc3s2)cc1,57%
5,O=C(Nc1ccc(F)c(Cl)c1)Nc1ccc(Cl)c(Cl)c1,46.8%
6,COc1cccc(-c2nn(C)c3sc(C(=O)NCCN4CCN(c5ccccc5F)CC4)cc23)c1,89.7%
7,CC(C)c1ccc(CNCC(O)c2ccccc2)cc1 (stereo not drawn),117%
8,Cc1cc(=O)oc2c1ccc1oc(C(=O)c3ccccc3)c(C)c12,154%
9,COC(=O)c1ccc(C2C3=C(O)CC(c4ccc(F)cc4)CC3=Nc3ccccc3N2C(=O)c2ccccc2)cc1 (stereo not drawn),105%
10,C=C(C)CCC(C)N1CCC(N2CCC(C(=O)NCCc3ccccc3)CC2)CC1 (stereo not drawn),90%
11,CC(C)OCc1cc(CN2CCN(c3cccc(Cl)c3)CC2)c(O)c2ncccc12,12%
12,COc1ccc(C(=O)NC(c2ccc(Cl)cc2Cl)c2cc(Cl)c3cccnc3c2O)cc1 (stereo not drawn),96.4%
13,CC(C)CNC(=O)c1c(N)n(CCc2ccccc2F)c2nc3ccccc3nc12,90.4%
14,CCOc1ccc(Nc2c3ccccc3nc3ccccc23)cc1,159%
15,CCCCc1c(CCC)c(=N)c2ccccc2n1C,95.4%
16,CC(C)(C)C(=O)Nc1ccc(C(=O)Nc2cccc(-c3nc4ccccc4[nH]3)c2)cc1,67.7%
17,COc1ccc(-c2nc(N3CCN(C(=O)C4CCCCC4)CC3)c3c4c(sc3n2)CCCC4)cc1,69.7%
18,CCC(=O)Nc1nnc(Cc2ccc(OC)c(OC)c2)s1,103%
19,Cc1ccc(Nc2nc(N)c3ccccc3n2)cc1Cl,4.69%
